# Measured values from the supplement of paper PMC8728848.
# This excerpt belongs to a sample that is enriched for the strongest signals.
# Legend:
# Experiment in all cases: glycan array binding signal (z-score within array); higher = stronger binding
# Settings in all cases: glycan notation: IUPAC condensed, linker removed
# [1] = target: Fuc(a1-2)Gal(b1-3)GalNAc(a1-3)[Fuc(a1-2)]Gal(b1-4)GlcNAc
# How it was run: (§1)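 The Consortium for Functional Glycomics database supplied 3228 glycan arrays, of which those lacking an available protein sequence were dropped. The binding signal, a within-array Z-score, was averaged across arrays of the same protein sequence and across linkers. Negative scores can be read as non-binding.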
# [2] = target: Fuc(a1-2)Gal(b1-3)GlcNAc(b1-3)[Gal(b1-4)GlcNAc(b1-6)]Gal(b1-4)Glc
# How it was run: as §1
# [3] = target: Fuc(a1-2)Gal(b1-3)[Fuc(a1-4)]GlcNAc(b1-2)Man(a1-3)[Fuc(a1-2)Gal(b1-3)[Fuc(a1-4)]GlcNAc(b1-2)Man(a1-3)]Man(b1-4)GlcNAc(b1-4)GlcNAc
# How it was run: as §1
# [4] = target: Fuc(a1-2)Gal(b1-4)Glc
# How it was run: as §1
# [5] = target: Fuc(a1-2)Gal(b1-4)GlcNAc(b1-6)GalNAc
# How it was run: as §1
# [6] = target: Fuc(a1-2)Gal(b1-4)[Fuc(a1-3)]GlcNAc
# How it was run: as §1
# [7] = target: Fuc(a1-2)Gal3S(b1-4)GlcNAc
# How it was run: as §1
# [8] = target: Fuc(a1-2)[GalNAc(a1-3)]Gal(b1-4)GlcNAc(b1-2)Man(a1-3)[Fuc(a1-2)[GalNAc(a1-3)]Gal(b1-4)GlcNAc(b1-2)Man(a1-6)]Man(b1-4)GlcNAc(b1-4)[Fuc(a1-6)]GlcNAc
# How it was run: as §1
# [9] = target: Fuc(a1-2)[GalNAc(a1-3)]Gal(b1-4)GlcNAc(b1-3)Gal(b1-4)GlcNAc
# How it was run: as §1
# [10] = target: Fuc(a1-2)[GalNAc(a1-3)]Gal(b1-4)[Fuc(a1-3)]GlcNAc
# How it was run: as §1
# [11] = target: Fuc(a1-3)[Gal(b1-4)]GlcNAc(b1-3)Gal(b1-4)[Fuc(a1-3)]GlcNAc
# How it was run: as §1
# [12] = target: Fuc(a1-3)[Gal(b1-4)]GlcNAc6S
# How it was run: as §1
# [13] = target: Gal(a1-3)Gal(b1-3)GlcNAc(b1-2)Man
# How it was run: as §1
# [14] = target: Gal(b1-3)GlcNAc(a1-3)Gal(b1-4)GlcNAc
# How it was run: as §1
# [15] = target: Gal(b1-3)GlcNAc(b1-3)Gal(b1-4)GlcNAc
# How it was run: as §1
# [16] = target: Gal(b1-4)GlcNAc(b1-3)Gal(b1-3)GlcNAc
# How it was run: as §1
# [17] = target: Gal(b1-4)GlcNAc(b1-3)Gal(b1-4)GlcNAc(b1-3)Gal(b1-4)GlcNAc(b1-3)Gal(b1-4)GlcNAc(b1-3)Gal(b1-4)GlcNAc(b1-2)Man(a1-3)[Gal(b1-4)GlcNAc(b1-3)Gal(b1-4)GlcNAc(b1-3)Gal(b1-4)GlcNAc(b1-3)Gal(b1-4)GlcNAc(b1-3)Gal(b1-4)GlcNAc(b1-2)Man(a1-6)]Man(b1-4)GlcNAc(b1-4)[Fuc(a1-6)]GlcNAc
# How it was run: as §1
# [18] = target: Gal(b1-4)GlcNAc(b1-3)Gal(b1-4)[Fuc(a1-3)]GlcNAc(b1-3)Gal(b1-4)[Fuc(a1-3)]GlcNAc
# How it was run: as §1
# [19] = target: Gal3S(b1-3)[Fuc(a1-4)]GlcNAc
# How it was run: as §1
# [20] = target: Gal4S(b1-4)GlcNAc
# How it was run: as §1
# [21] = target: Gal6S(b1-4)GlcNAc
# How it was run: as §1
# [22] = target: GalNAc(a1-3)GalNAc(b1-3)Gal(a1-4)Gal(b1-4)GlcNAc
# How it was run: as §1
# [23] = target: GalNAc(b1-4)GlcNAc
# How it was run: as §1
# [24] = target: GalNAc(b1-4)GlcNAc(b1-2)Man(a1-3)[GalNAc(b1-4)GlcNAc(b1-2)Man(a1-6)]Man(b1-4)GlcNAc(b1-4)GlcNAc
# How it was run: as §1
# [25] = target: GalNAc3S(b1-4)GlcNAc3S
# How it was run: as §1
# [26] = target: Glc(a1-6)Glc(a1-6)Glc
# How it was run: as §1
# [27] = target: GlcNAc(b1-2)Gal(b1-3)GalNAc
# How it was run: as §1
# [28] = target: GlcNAc(b1-2)[GlcNAc(b1-4)]Man(a1-3)[GlcNAc(b1-2)Man(a1-6)]Man(b1-4)GlcNAc(b1-4)GlcNAc
# How it was run: as §1
# [29] = target: GlcNAc(b1-3)Gal(b1-4)GlcNAc(b1-3)Gal(b1-4)GlcNAc(b1-3)Gal(b1-4)GlcNAc(b1-3)Gal(b1-4)GlcNAc(b1-2)Man(a1-3)[GlcNAc(b1-3)Gal(b1-4)GlcNAc(b1-3)Gal(b1-4)GlcNAc(b1-3)Gal(b1-4)GlcNAc(b1-3)Gal(b1-4)GlcNAc(b1-2)Man(a1-6)]Man(b1-4)GlcNAc(b1-4)[Fuc(a1-6)]GlcNAc
# How it was run: as §1
# [30] = target: GlcNAc(b1-3)Gal(b1-4)GlcNAc(b1-3)Gal(b1-4)GlcNAc(b1-3)GalNAc
# How it was run: as §1
# [31] = target: GlcNAc(b1-3)[GlcNAc(b1-6)]GalNAc
# How it was run: as §1
# [32] = target: GlcNAc(b1-4)GlcNAc(b1-4)GlcNAc(b1-4)GlcNAc(b1-4)GlcNAc(b1-4)GlcNAc
# How it was run: as §1
# [33] = target: Kdn(a2-6)Gal(b1-4)GlcNAc
# How it was run: as §1
# [34] = target: Man(a1-2)Man(a1-2)Man(a1-3)Man
# How it was run: as §1
# [35] = target: Man(a1-2)Man(a1-3)[Man(a1-2)Man(a1-6)]Man
# How it was run: as §1
# [36] = target: Man(a1-3)[Man(a1-6)]Man(a1-6)[Man(a1-3)]Man(b1-4)GlcNAc(b1-4)GlcNAc
# How it was run: as §1
# [37] = target: MurNAc(b1-4)GlcNAc
# How it was run: as §1
# [38] = target: Neu5Ac(a2-3)Gal(b1-4)GlcNAc(b1-2)Man(a1-3)[GlcNAc(b1-4)][Neu5Ac(a2-3)Gal(b1-4)GlcNAc(b1-2)Man(a1-6)]Man(b1-4)GlcNAc(b1-4)GlcNAc
# How it was run: as §1
# [39] = target: Neu5Ac(a2-3)Gal(b1-4)GlcNAc(b1-3)Gal(b1-4)GlcNAc
# How it was run: as §1
# [40] = target: Neu5Ac(a2-3)Gal(b1-4)GlcNAc(b1-3)Gal(b1-4)GlcNAc(b1-3)[Neu5Ac(a2-3)Gal(b1-4)GlcNAc(b1-3)Gal(b1-4)GlcNAc(b1-6)]GalNAc
# How it was run: as §1
# [41] = target: Neu5Ac(a2-3)Gal(b1-4)GlcNAc(b1-3)[Neu5Ac(a2-3)Gal(b1-4)GlcNAc(b1-6)]GalNAc
# How it was run: as §1
# [42] = target: Neu5Ac(a2-3)Gal(b1-4)[Fuc(a1-3)]GlcNAc(b1-3)GalNAc
# How it was run: as §1
# [43] = target: Neu5Ac(a2-6)Gal(b1-4)GlcNAc(b1-2)Man(a1-3)Man(b1-4)GlcNAc(b1-4)GlcNAc
# How it was run: as §1
# [44] = target: Neu5Ac(a2-6)Gal(b1-4)GlcNAc(b1-2)Man(a1-3)[Gal(b1-4)GlcNAc(b1-2)Man(a1-6)]Man(b1-4)GlcNAc(b1-4)GlcNAc
# How it was run: as §1
# [45] = target: Neu5Ac(a2-6)Gal(b1-4)GlcNAc(b1-2)[Neu5Ac(a2-6)Gal(b1-4)GlcNAc(b1-4)]Man(a1-3)[GlcNAc(b1-4)][Neu5Ac(a2-6)Gal(b1-4)GlcNAc(b1-2)[Neu5Ac(a2-6)Gal(b1-4)GlcNAc(b1-6)]Man(a1-6)]Man(b1-4)GlcNAc(b1-4)GlcNAc
# How it was run: as §1
# [46] = target: Neu5Ac(a2-6)Gal(b1-4)GlcNAc(b1-2)[Neu5Ac(a2-6)Gal(b1-4)GlcNAc(b1-6)]Man(a1-6)[Neu5Ac(a2-6)Gal(b1-4)GlcNAc(b1-2)Man(a1-3)][GlcNAc(b1-4)]Man(b1-4)GlcNAc(b1-4)GlcNAc
# How it was run: as §1
# [47] = target: Neu5Ac(a2-6)Gal(b1-4)GlcNAc(b1-3)Gal(b1-4)GlcNAc
# How it was run: as §1
# [48] = target: Neu5Ac(a2-6)Gal(b1-4)GlcNAc(b1-3)Gal(b1-4)GlcNAc(b1-3)[Neu5Ac(a2-6)Gal(b1-4)GlcNAc(b1-3)Gal(b1-4)GlcNAc(b1-6)]GalNAc
# How it was run: as §1
# [49] = target: Neu5Ac(a2-6)Gal(b1-4)GlcNAc(b1-6)[Gal(b1-3)GlcNAc(b1-3)]Gal(b1-4)Glc
# How it was run: as §1
# [50] = target: Neu5Ac(a2-8)Neu5Ac(a2-8)Neu5Ac
# How it was run: as §1
# [51] = target: Neu5Gc(a2-8)Neu5Gc(a2-6)Gal(b1-4)GlcNAc
# How it was run: as §1
binder,measurement,setting,value
"EfCBM33A (Enterococcus faecalis), Q838S1 (protein) MKKSLLTIVLAFSFVLGGAALAPTVSEAHGYVASPGSRAFFGSSAGGNLNTNVGRAQWEPQSIEAPKNTFITGKLASAGVSGFEPLDEQTATRWHKTNITTGPLDITWNLTAQHRTASWDYYITKNGWNPNQPLDIKNFDKIASIDGKQEVPNKVVKQTINIPTDRKGYHVIYAVWGIGDTVNAFYQAIDVNIQ",glycan array binding signal (z-score),[1],-0.436
same,glycan array binding signal (z-score),[2],-0.026
same,glycan array binding signal (z-score),[3],0.371
same,glycan array binding signal (z-score),[4],0.342
same,glycan array binding signal (z-score),[5],1.05
same,glycan array binding signal (z-score),[6],0.633
same,glycan array binding signal (z-score),[7],0.017
same,glycan array binding signal (z-score),[8],-0.321
same,glycan array binding signal (z-score),[9],0.048
same,glycan array binding signal (z-score),[10],-1.09
same,glycan array binding signal (z-score),[11],0.008
same,glycan array binding signal (z-score),[12],0.882
same,glycan array binding signal (z-score),[13],1.41
same,glycan array binding signal (z-score),[14],0.358
same,glycan array binding signal (z-score),[15],2.06
same,glycan array binding signal (z-score),[16],-0.608
same,glycan array binding signal (z-score),[17],8.45
same,glycan array binding signal (z-score),[18],0.067
same,glycan array binding signal (z-score),[19],2.81
same,glycan array binding signal (z-score),[20],-1.18
same,glycan array binding signal (z-score),[21],0.105
same,glycan array binding signal (z-score),[22],-0.606
same,glycan array binding signal (z-score),[23],1.05
same,glycan array binding signal (z-score),[24],3.54
same,glycan array binding signal (z-score),[25],0.074
same,glycan array binding signal (z-score),[26],0.821
same,glycan array binding signal (z-score),[27],-0.504
same,glycan array binding signal (z-score),[28],0.123
same,glycan array binding signal (z-score),[29],4.24
same,glycan array binding signal (z-score),[30],0.242
same,glycan array binding signal (z-score),[31],-0.941
same,glycan array binding signal (z-score),[32],0.083
same,glycan array binding signal (z-score),[33],0.328
same,glycan array binding signal (z-score),[34],-0.162
same,glycan array binding signal (z-score),[35],0.783
same,glycan array binding signal (z-score),[36],0.455
same,glycan array binding signal (z-score),[37],0.631
same,glycan array binding signal (z-score),[38],0.122
same,glycan array binding signal (z-score),[39],-0.177
same,glycan array binding signal (z-score),[40],7.32
same,glycan array binding signal (z-score),[41],3.14
same,glycan array binding signal (z-score),[42],2.79
same,glycan array binding signal (z-score),[43],2.04
same,glycan array binding signal (z-score),[44],0.519
same,glycan array binding signal (z-score),[45],2.16
same,glycan array binding signal (z-score),[46],0.103
same,glycan array binding signal (z-score),[47],2.76
same,glycan array binding signal (z-score),[48],0.687
same,glycan array binding signal (z-score),[49],-0.451
same,glycan array binding signal (z-score),[50],0.016
same,glycan array binding signal (z-score),[51],-0.736
